The values below come from PubChem BioAssay (Tox21).

The nature of assay [1]: qHTS assay to test for compound auto fluorescence at 535 nm (green) in HEK293 cells (AID 720680). Background: In qHTS, concentration-response curves come from the screen itself.
A short description of assay [2]: qHTS assay to test for compound auto fluorescence at 460 nm (blue) in HEK293 cell free culture (AID 720681). The essentials:
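Compounds were added to cell-free DMEM with 10% FBS and fluorescence read directly. The blue channel used 405 nm excitation and 460 nm emission, with triamterene as the reference fluorophore.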

The nature of assay [3]: qHTS assay to test for compound auto fluorescence at 535 nm (green) in HEK293 cell free culture (AID 720682). The essentials: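 Read-out: 485/535 nm fluorescence intensity, calibrated against fluorescein. Medium only (DMEM + 10% FBS, no cells); test compound or DMSO vehicle added by pintool before plate reading.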
Assay [4] in a line: qHTS assay to test for compound auto fluorescence at 590 nm (red) in HEK293 cell free culture (AID 720683). The method, boiled down: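 Cell-free wells of DMEM with 10% FBS received compound, and intrinsic fluorescence was read at excitation/emission 540/590 nm. Values expressed as equivalence to Rose Bengal sodium.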
A short description of assay [5]: qHTS assay to test for compound auto fluorescence at 590 nm (red) in HepG2 cell free culture (AID 720684). The method, boiled down: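 Compounds are added to culture medium (MEM, 10% FBS) lacking cells, then fluorescence is read at excitation 540 nm, emission 590 nm, with Rose Bengal sodium as the equivalency standard.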
Assay [6] can be described thus: qHTS assay to test for compound auto fluorescence at 460 nm (blue) in HepG2 cell free culture (AID 720685). The method, boiled down:
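Compound (23 nL) or DMSO pinned into cell-free MEM with 10% FBS; blue fluorescence read at 405/460 nm excitation/emission, expressed as auto-fluorescence equivalency to triamterene.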

A short description of assay [7]: qHTS assay to test for compound auto fluorescence at 535 nm (green) in HepG2 cell free culture (AID 720686).
A short description of assay [8]: qHTS assay to test for compound auto fluorescence at 460 nm (blue) in HepG2 cells (AID 720687). The essentials:
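HepG2 cells in MEM with 10% FBS, attached overnight at 37 C, were exposed to compound or DMSO for 1 hr at 37 C, 5% CO2. Blue fluorescence was read at 405/460 nm, with triamterene as reference fluorophore.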

For assay [9], the target named is Glucocorticoid receptor (Homo sapiens) (UniProt P04150). The experiment in a line: qHTS assay to identify small molecule agonists of the glucocorticoid receptor (GR) signaling pathway (AID 720691; active = well fitted activation curve with a large enough effect in the signal ratio in the repeat runs, not every such curve was filed as active; the % refers to the signal ratio). Particulars: GR-bla HeLa, beta-lactamase reporter ratio, 18 h; activation: at 62.4 µM (top of the series). The method, boiled down:
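Beta-lactamase reporter activity, read as fluorescence intensity, was measured in GR-bla HeLa cells exposed to compounds for 18 h at 37 C and then loaded with LiveBLAzer B/G FRET substrate for 2 h at room temperature.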

The nature of assay [10]: qHTS assay to identify small molecule antagonists of the glucocorticoid receptor (GR) signaling pathway - cell viability counter screen (AID 720693). Also: nearly all actives have a fitted effect of over 55% in size.
Assay [11] in a line: qHTS assay for identifying genotoxic compounds that show differential cytotoxicity against isogenic chicken DT40 cell lines with known DNA damage response pathways - wild type cell line (AID 743012). Also: nearly all actives have a fitted effect of over 60% in size. Also: potency is read from the fitted curve at half-maximal effect. The essentials:
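Quantitative HTS on parental DT40 cells: 40 h compound treatment at 37 C/5% CO2, with viability then determined by CellTiter-Glo luminescence. Values serve as the DNA repair-proficient reference for differential cytotoxicity.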

Assay [12] in a line: qHTS assay for identifying genotoxic compounds that show differential cytotoxicity against isogenic chicken DT40 cell lines with known DNA damage response pathways - Rev3 mutant cell line (AID 743014). Also: nearly all actives have a fitted effect of over 55% in size. Also: potency is read from the fitted curve at half-maximal effect.
The nature of assay [13]: qHTS assay for identifying genotoxic compounds that show differential cytotoxicity against isogenic chicken DT40 cell lines with known DNA damage response pathways - Rad54/Ku70 mutant cell line (AID 743015). Also: nearly all actives have a fitted effect of over 60% in size. Also: potency is read from the fitted curve at half-maximal effect.
Assay [14] is described as follows: qHTS assay to identify small molecule antagonists of the androgen receptor (AR) signaling pathway - cell viability counter screen (AID 743033; also: nearly all actives have a fitted effect of over 45% in size).
The target in assay [15] is Glucocorticoid receptor (Homo sapiens) (UniProt P04150). Kind of assay: qHTS assay to identify small molecule antagonists of the glucocorticoid receptor (GR) signaling pathway (AID 720692; active = well fitted inhibition curve with a large enough effect in the signal ratio in the repeat runs, not every such curve was filed as active; the % refers to the signal ratio; also: potency is read from the fitted curve at half-maximal effect). The method, boiled down: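 Fluorescence from cleaved LiveBLAzer B/G FRET substrate reports GRE-driven beta-lactamase in HeLa cells; compounds are tested against 5 nM dexamethasone (final) over 18 h at 37 C, substrate incubation 2 h at room temperature.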
Sequence of Glucocorticoid receptor (Homo sapiens) (P04150 whole entry, looked up): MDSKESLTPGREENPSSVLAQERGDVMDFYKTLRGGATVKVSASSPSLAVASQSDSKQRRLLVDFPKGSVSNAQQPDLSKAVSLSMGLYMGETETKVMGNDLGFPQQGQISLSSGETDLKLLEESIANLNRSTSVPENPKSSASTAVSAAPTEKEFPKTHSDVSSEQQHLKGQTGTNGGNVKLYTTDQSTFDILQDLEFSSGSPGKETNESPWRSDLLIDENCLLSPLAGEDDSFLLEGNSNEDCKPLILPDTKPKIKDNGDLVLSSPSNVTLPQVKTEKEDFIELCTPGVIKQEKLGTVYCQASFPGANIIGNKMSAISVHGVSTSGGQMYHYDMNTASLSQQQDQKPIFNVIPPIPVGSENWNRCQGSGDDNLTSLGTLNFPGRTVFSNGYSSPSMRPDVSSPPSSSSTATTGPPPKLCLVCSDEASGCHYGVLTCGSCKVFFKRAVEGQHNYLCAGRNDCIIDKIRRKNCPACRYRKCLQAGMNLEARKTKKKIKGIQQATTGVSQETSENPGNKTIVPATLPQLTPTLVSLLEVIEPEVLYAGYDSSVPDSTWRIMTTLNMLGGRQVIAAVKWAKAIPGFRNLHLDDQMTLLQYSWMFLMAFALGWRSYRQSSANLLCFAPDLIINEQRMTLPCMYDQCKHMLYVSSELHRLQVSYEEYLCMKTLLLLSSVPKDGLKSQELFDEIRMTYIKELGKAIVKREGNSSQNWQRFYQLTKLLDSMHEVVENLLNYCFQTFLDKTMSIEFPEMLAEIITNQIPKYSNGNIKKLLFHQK

Assay [16] in a line: qHTS assay to identify small molecule antagonists of the androgen receptor (AR) signaling pathway using the MDA cell line - cell viability counter screen (AID 743041; also: nearly all actives have a fitted effect of over 45% in size; also: potency is read from the fitted curve at half-maximal effect). The essentials:
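Same-well cytotoxicity was assessed by CellTiter-Fluor in MDA-kb2 AR-luc cells after 16 h of compound treatment under R1881 agonism.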

Results filed as inconclusive are left out. Calls of active or inactive are those of the source. Unless noted, calls follow the shape of the dose curve; as a rule, active = well fitted curve in the direction sought with a large enough effect in the repeat runs; inconclusive = weak or mixed curves; inactive = no such curve, though single readings can be large; an effect the other way counts as inactive or inconclusive.

Take `O=c1oc2cc(O)ccc2s1`: the Potency result in [1], in [2], in assay [3], in assay [4], in [5] and in [7] was “inactive” in each case. Moreover, the Potency result in assay [9], in [10], in [11], in assay [12], in assay [13] and in assay [14] was “inactive” throughout. For the same compound, the compound was classed as inactive in [6] and in [8].

Take `CO[C@H]1C=CO[C@@]2(C)Oc3c(C)c(O)c4c(O)c(c(/C=N/N5CCN(C6CCCC6)CC5)c(O)c4c3C2=O)NC(=O)/C(C)=C\C=C[C@H](C)[C@H](O)[C@@H](C)[C@@H](O)[C@@H](C)[C@H](OC(C)=O)[C@@H]1C`: the Potency entry in assay [1], in assay [2], in assay [3], in [4], in [5] and in assay [7] was “inactive” each time. Besides, the Potency result in assay [9] and in assay [14] was “inactive” in each case. For the same compound, the compound was classed as inactive in [6] and in assay [8]. The Potency was 21.3 µM (active) in assay [15]; 3.35 µM (active) in assay [11]; 8.41 µM (active) in [12]; 4.22 µM (active) in [13]; 23.7 µM (active) in assay [16].

Regarding `CCCCCCCCCCCCCCCC(=O)O[C@@H]1CC(C)=C(/C=C/C(C)=C/C=C/C(C)=C/C=C/C=C(C)/C=C/C=C(C)/C=C/C2=C(C)C[C@@H](OC(=O)CCCCCCCCCCCCCCC)CC2(C)C)C(C)(C)C1`, the Potency entry in assay [1], in assay [2], in [3], in assay [4], in assay [5] and in assay [7] was “inactive” each time. For the same compound, the Potency entry in [9], in [11], in assay [12], in [13], in [14] and in [16] was “inactive” in each case. The call in [6] and in [8] was inactive. The Potency in assay [15] is 12 µM (active).

Turning to `CN1CCC(OC(=O)C(Oc2ccc(Cl)cc2)Oc2ccc(Cl)cc2)CC1`, the Potency entry in assay [1], in assay [2], in assay [3], in [4], in assay [5] and in assay [7] was “inactive” each time. Besides, the Potency result in assay [9], in [10], in [11], in assay [12], in assay [13] and in [14] was “inactive” throughout. Also, the compound was called inactive in [6] and in assay [8].

Consider `CCN(CC)CCOc1ccccc1OC`, for which the Potency entry in assay [1], in [2], in [3], in [4], in assay [5] and in assay [7] was “inactive” throughout. In addition, the Potency result in assay [9], in [10], in assay [11], in assay [12], in assay [13] and in assay [14] was “inactive” in each case. For the same compound, the Potency result in assay [16] was “inactive”. Also, the call in [6] and in assay [8] was inactive.

For the compound `CC(C)(C)C1(O)CCN2CC3c4ccccc4CCc4cccc(c43)C2C1` (stereo not given), the Potency result in assay [1], in [2], in [3], in assay [4], in assay [5] and in [7] was “inactive” each time. Further, the Potency result in assay [9], in assay [10] and in assay [14] was “inactive” throughout. Besides, the compound was classed as inactive in assay [6] and in assay [8]. Besides, the results for the Potency in assay [11], in assay [12] and in assay [13] were 9.44 µM (active), 11.9 µM (active) and 11.9 µM (active), respectively.

As for `CC(C(=O)O)c1ccc(N2Cc3ccccc3C2=O)cc1` (stereo not given), the Potency entry in assay [1], in assay [2], in assay [3], in assay [4], in assay [5] and in [7] was “inactive” throughout. The Potency entry in assay [9], in assay [10], in assay [11], in assay [12], in assay [13] and in [14] was “inactive” in each case. The Potency entry in assay [16] is “inactive”. The result in assay [6] and in assay [8] was inactive.

On to `C[C@@H]1CCC2[C@@H](C)[C@@H](O)O[C@@H]3O[C@@]4(C)CC[C@@H]1[C@@]23OO4` (stereo not given in full), for which the Potency result in [1], in [2], in [3], in assay [4], in [5] and in assay [7] was “inactive” throughout. The Potency entry in assay [9] and in assay [15] was “inactive” throughout. Also, the result in assay [6] and in assay [8] was inactive. In addition, the Potency in [11] was 0.119 µM (active); in [12], 0.133 µM (active); in [13] it was 0.0473 µM (active).
